A short description of experiment [1]: Human pregnane X receptor (PXR) small molecule agonists, qHTS cell viability counter screen (AID 1346977). Also: nearly all actives have a fitted effect of over 50% in size. Also: potency is read from the fitted curve at half-maximal effect. The essentials:
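PXR-Luc HepG2 cells in medium with 5% charcoal-stripped FBS were pre-incubated 5hr, then exposed to compounds for 24hr at 37C. Viability was read in the same wells by CellTiter-Fluor fluorescence, reagent added after 23hr with a 1hr incubation.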
In general terms: Quantitative high-throughput screening tests each substance at several concentrations.

Experiment [2] is described as follows: Caspase-3/7 induction in HepG2 cells by small molecules, qHTS assay (AID 1346978). Also: nearly all actives have a fitted effect of over 15% in size. The essentials:
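Caspase-3/7 induction was measured by Caspase-Glo 3/7 luminescence (30 min, room temperature) after a 17 hr compound exposure of wild-type HepG2 cells seeded at 2,000 per well and pre-incubated 5 hr.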

A short description of experiment [3]: Caspase-3/7 induction in CHO-K1 cells by small molecules, qHTS assay (AID 1346980). Also: nearly all actives have a fitted effect of over 15% in size. The essentials: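 Luminescent Caspase-Glo 3/7 read (30min, room temperature) quantified apoptosis induction. Cells were wild-type CHO-K1, treated with compound for 17hr at 37 C and 5% CO2.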
Experiment [4] in a line: Caspase-3/7 induction in HepG2 cells by small molecules, qHTS cell viability counter screen (AID 1346981). Also: nearly all actives have a fitted effect of over 30% in size. Also: potency is read from the fitted curve at half-maximal effect. In short, it runs like this: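 Wild-type HepG2 cells (2,000/well) were allowed to settle for 5 hr at 37 C, 5% CO2, then dosed with compounds in DMSO by pin transfer. After 16 hr at 37 C, CellTiter-Fluor was added and fluorescence read 1 hr later.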
Experiment [5] has as its target Nuclear receptor subfamily 1 group I member 2 (Homo sapiens) (UniProt O75469). Description: Human pregnane X receptor (PXR) small molecule agonists, qHTS assay (AID 1346982). Also: nearly all actives have a fitted effect of over 35% in size. Also: potency is read from the fitted curve at half-maximal effect. The essentials:
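PXR-Luc HepG2 cells (CYP3A4 promoter-driven luciferase) were seeded in medium with 5% charcoal-stripped FBS, left 5 hr at 37 C, then exposed to compounds in DMSO for 24 hr. Luminescence was read after ONE-Glo addition.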

In experiment [6] the target is Acetylcholinesterase (Homo sapiens) (UniProt P22303). Description: Acetylcholinesterase (AChE) small molecule antagonists: colormetric cell-based qHTS assay (AID 1347395; calls by dose curve; also: nearly all actives have a fitted effect of over 30% in size). In short, it runs like this:
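SH-SY5Y cells, plated overnight at 37 C, were exposed to compounds for 30 min at 37 C and 5% CO2. Acetylthiocholine plus DTNB was then added, and thiocholine from endogenous AChE was quantified colorimetrically after 90 min at 37 C.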

The target is the same in experiment [7]. Nature of the experiment: Acetylcholinesterase (AChE) small molecule antagonists: enzyme-based qHTS assay (AID 1347397; calls by dose curve; also: nearly all actives have a fitted effect of over 55% in size). The note with it: Potency: AChE enzyme activity inhibition. The essentials: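 rhAChE 50 mU/mL (dispensed) + cpd or DMSO, 30 min RT; add DTNB/acetylthiocholine cocktail, 10 min RT; colorimetric thiocholine readout. qHTS, 1536-well format.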

The target is the same in experiment [8]. Description: Acetylcholinesterase (AChE) small molecule antagonists: fluorescence cell-based qHTS assay (AID 1347398; calls by dose curve; also: nearly all actives have a fitted effect of over 50% in size). The note with it: Potency: AChE activity. The essentials: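 Read-out is Thiolite Green fluorescence at Ex/Em = 490/520 nm, formed by reaction with thiocholine released when cellular AChE in SH-SY5Y cells hydrolyzes acetylthiocholine. Compounds were preincubated 30 min at 37 C before substrate.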

Experiment [9] shares this target. Description: Acetylcholinesterase (AChE) small molecule antagonists: enzyme-based qHTS assay with human liver microsomes (AID 1347399; calls by dose curve; also: nearly all actives have a fitted effect of over 60% in size). The note with it: Potency: qHTS inhibition. The essentials: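 Recombinant human AChE (50 mU/mL in the enzyme mix) and human liver microsomes (0.25 mg/mL final) were preincubated with compound and NADPH (0.25 mg/mL final) for 30 min at 37 C. Acetylthiocholine/DTNB was then added; thiocholine was read colorimetrically after 10 min at room temperature.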

The target of experiment [10] is Cytochrome P450 2C19 (Homo sapiens) (UniProt P33261). Description: Cytochrome P450 Family 2 Subfamily C Member 19 (CYP2C19) small molecule antagonists: luciferase reporter qHTS assay (AID 1671197). Also: nearly all actives have a fitted effect of over 65% in size. Also: potency is read from the fitted curve at half-maximal effect. The essentials:
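P450-Glo CYP2C19 system: enzyme-substrate mix with compound 10 min at room temperature, then NADPH regeneration solution, 1 h at 37C. Proluciferin-to-luciferin conversion detected by luminescence after 20 min with detection reagent; ketoconazole as positive control.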
In general terms: Reporter assays use an easily measured gene product as a stand-in for the process of interest.

The target in experiment [11] is Cytochrome P450 2C9 (Homo sapiens) (UniProt P11712). Nature of the experiment: Cytochrome P450 Family 2 Subfamily C Member 9 (CYP2C9) small molecule antagonists: luciferase reporter qHTS assay (AID 1671198). Also: nearly all actives have a fitted effect of over 50% in size. Also: potency is read from the fitted curve at half-maximal effect. The essentials: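 Enzyme-substrate mix preincubated with compound 10 min at room temperature; reaction started with NADPH regeneration solution, 1 h 37C. Luminescent luciferin product read after 20 min detection reagent.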
Cytochrome P450 2C9 (Homo sapiens), sequence (P11712 whole entry, looked up): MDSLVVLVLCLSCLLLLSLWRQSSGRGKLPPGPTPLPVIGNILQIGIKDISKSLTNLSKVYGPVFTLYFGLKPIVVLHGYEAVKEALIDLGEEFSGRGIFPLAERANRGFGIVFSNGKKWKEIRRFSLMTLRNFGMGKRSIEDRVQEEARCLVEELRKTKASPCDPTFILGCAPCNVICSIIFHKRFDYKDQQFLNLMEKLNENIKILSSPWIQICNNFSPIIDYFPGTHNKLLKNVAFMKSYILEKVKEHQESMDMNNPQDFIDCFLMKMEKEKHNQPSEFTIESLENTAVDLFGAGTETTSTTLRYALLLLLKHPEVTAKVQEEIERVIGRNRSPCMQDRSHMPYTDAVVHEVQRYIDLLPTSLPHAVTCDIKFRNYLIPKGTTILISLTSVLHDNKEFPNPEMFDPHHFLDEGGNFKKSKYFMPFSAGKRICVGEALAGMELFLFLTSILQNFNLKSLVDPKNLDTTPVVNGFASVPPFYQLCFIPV

Experiment [12] concerns the target Cytochrome P450 1A2 (Homo sapiens) (UniProt P05177). Description: Cytochrome P450 Family 1 Subfamily A Member 2 (CYP1A2) small molecule antagonists: luciferase reporter qHTS assay (AID 1671199). Also: nearly all actives have a fitted effect of over 50% in size. Also: potency is read from the fitted curve at half-maximal effect. In short, it runs like this:
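Human CYP1A2 activity measured with a P450-Glo proluciferin substrate; compounds in DMSO preincubated 10 min at room temperature with enzyme-substrate mix, then NADPH regeneration system added for 1 h. Luciferin detection reagent, 20 min, luminescence read.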

The target in experiment [13] is Voltage-gated inwardly rectifying potassium channel KCNH2 (Homo sapiens) (UniProt Q12809). Description: Human Ether-a-go-go-Related Gene (hERG) channel small molecule antagonists: fluorescence cell-based qHTS assay (AID 1671200). In short, it runs like this:
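U2OS cells expressing the channel were plated at 1000 cells/well, incubated overnight at 37 C, then loaded with FluxOR II thallium-sensitive dye for 1 h at room temperature in the dark, with a further 10 min at room temperature before stimulation.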
On the technique in general: Block of hERG is tested as a sign of cardiac risk.

A short description of experiment [14]: Caspase-3/7 induction in CHO-K1 cells by small molecules, qHTS cell viability counter screen (AID 1346979). Also: nearly all actives have a fitted effect of over 35% in size. Also: potency is read from the fitted curve at half-maximal effect. The essentials:
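Wild-type CHO-K1 cells were seeded at 1,500 per well, rested 5hr at 37 C, then exposed to compounds in DMSO. After 16hr, CellTiter-Fluor reagent was added and fluorescence read 1hr later as the viability measure.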

Experiment [15] addresses Cytochrome P450 2D6 (Homo sapiens) (UniProt P10635). Description: Cytochrome P450 Family 2 Subfamily D Member 6 (CYP2D6) small molecule antagonists: luciferase reporter qHTS assay (AID 1671196). Also: nearly all actives have a fitted effect of over 50% in size. Also: potency is read from the fitted curve at half-maximal effect. In short, it runs like this: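 CYP2D6 enzyme–substrate mix was held with compound for 10 min at room temperature, then NADPH regeneration solution was added and the reaction ran 1 h at room temperature. Luciferin product was detected by luminescence after 20 min with detection reagent.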

For experiment [16], the target named is Cytochrome P450 3A4 (Homo sapiens) (UniProt P08684). Nature of the experiment: Cytochrome P450 Family 3 Subfamily A Member 4 (CYP3A4) small molecule antagonists: luciferase reporter qHTS assay (AID 1671201). Also: nearly all actives have a fitted effect of over 50% in size. Also: potency is read from the fitted curve at half-maximal effect. The essentials: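 P450-Glo CYP3A4 system with proluciferin substrate; compounds preincubated 10 min RT with enzyme-substrate mix, then NADPH regeneration added for 1 h RT. Detection reagent 20 min, luminescence read as relative luminescence units.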
Cytochrome P450 3A4 (Homo sapiens), sequence (P08684 whole entry, looked up): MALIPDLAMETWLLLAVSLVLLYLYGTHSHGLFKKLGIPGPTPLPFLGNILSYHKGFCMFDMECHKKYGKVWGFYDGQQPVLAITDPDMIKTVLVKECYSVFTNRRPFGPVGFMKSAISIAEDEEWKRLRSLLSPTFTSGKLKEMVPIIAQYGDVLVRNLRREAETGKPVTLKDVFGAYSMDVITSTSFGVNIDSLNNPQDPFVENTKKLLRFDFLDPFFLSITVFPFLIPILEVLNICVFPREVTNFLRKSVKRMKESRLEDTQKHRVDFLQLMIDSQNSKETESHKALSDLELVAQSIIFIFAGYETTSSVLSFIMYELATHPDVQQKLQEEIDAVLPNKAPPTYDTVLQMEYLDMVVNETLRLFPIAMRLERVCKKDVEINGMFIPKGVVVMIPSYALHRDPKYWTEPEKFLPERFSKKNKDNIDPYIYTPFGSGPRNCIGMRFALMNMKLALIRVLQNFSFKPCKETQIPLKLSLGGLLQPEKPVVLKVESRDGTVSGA

The values below come from PubChem BioAssay (Tox21).

Each structure is given as a SMILES string. Inconclusive results are not listed. The source made the active and inactive calls. Unless noted, calls follow the shape of the dose curve; as a rule, active = well fitted curve in the direction sought with a large enough effect in the repeat runs; inconclusive = weak or mixed curves; inactive = no such curve, though single readings can be large; an effect the other way counts as inactive or inconclusive.

Voltage-gated inwardly rectifying potassium channel KCNH2 (Homo sapiens), sequence (Q12809 whole entry, looked up): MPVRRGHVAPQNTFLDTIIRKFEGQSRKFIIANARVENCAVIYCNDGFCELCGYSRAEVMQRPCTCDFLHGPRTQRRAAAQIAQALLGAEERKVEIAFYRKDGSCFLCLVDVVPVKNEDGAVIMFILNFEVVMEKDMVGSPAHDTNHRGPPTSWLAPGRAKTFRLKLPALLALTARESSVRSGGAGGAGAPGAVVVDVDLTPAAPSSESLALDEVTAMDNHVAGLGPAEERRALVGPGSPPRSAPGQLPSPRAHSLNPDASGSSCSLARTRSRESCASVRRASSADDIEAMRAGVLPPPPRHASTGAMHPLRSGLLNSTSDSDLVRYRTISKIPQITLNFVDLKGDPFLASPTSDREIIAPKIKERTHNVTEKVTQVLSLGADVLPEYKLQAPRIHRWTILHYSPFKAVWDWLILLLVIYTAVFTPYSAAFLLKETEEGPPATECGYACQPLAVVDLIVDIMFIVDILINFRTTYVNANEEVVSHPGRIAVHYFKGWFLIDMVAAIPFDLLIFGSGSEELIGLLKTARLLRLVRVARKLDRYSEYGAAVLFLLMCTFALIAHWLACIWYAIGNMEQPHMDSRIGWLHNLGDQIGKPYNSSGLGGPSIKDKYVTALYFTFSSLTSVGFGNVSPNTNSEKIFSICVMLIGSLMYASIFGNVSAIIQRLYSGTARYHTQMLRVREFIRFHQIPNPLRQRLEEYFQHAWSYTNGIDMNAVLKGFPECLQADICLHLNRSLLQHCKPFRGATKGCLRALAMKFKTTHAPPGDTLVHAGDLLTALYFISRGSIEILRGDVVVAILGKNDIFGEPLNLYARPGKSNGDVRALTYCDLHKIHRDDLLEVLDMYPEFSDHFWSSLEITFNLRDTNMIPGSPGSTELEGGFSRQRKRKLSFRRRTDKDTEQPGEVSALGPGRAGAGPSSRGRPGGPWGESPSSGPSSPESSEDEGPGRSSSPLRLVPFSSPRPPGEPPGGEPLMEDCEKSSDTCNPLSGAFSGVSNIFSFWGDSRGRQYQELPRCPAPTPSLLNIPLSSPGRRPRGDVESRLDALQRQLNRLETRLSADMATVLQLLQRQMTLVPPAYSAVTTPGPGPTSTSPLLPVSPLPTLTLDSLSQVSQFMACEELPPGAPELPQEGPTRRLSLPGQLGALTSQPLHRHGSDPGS
Acetylcholinesterase (Homo sapiens), sequence (P22303 whole entry, looked up): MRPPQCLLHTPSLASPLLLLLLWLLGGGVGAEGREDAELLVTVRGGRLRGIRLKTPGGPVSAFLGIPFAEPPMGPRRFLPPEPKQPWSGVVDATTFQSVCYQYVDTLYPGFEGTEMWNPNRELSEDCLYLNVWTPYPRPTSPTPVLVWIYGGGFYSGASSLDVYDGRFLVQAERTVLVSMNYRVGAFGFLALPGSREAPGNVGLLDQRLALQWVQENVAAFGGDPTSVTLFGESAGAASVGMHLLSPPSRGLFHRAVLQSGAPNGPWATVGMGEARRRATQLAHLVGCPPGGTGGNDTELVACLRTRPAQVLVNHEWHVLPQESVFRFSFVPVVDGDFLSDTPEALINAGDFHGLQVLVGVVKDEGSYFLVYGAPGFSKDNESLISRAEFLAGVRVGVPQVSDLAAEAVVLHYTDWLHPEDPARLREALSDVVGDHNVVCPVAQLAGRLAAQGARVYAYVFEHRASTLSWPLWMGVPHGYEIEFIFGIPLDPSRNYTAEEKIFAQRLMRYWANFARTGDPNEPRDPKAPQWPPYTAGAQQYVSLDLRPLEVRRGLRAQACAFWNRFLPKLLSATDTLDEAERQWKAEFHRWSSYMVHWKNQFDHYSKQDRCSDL
Cytochrome P450 2C19 (Homo sapiens), sequence (P33261 whole entry, looked up): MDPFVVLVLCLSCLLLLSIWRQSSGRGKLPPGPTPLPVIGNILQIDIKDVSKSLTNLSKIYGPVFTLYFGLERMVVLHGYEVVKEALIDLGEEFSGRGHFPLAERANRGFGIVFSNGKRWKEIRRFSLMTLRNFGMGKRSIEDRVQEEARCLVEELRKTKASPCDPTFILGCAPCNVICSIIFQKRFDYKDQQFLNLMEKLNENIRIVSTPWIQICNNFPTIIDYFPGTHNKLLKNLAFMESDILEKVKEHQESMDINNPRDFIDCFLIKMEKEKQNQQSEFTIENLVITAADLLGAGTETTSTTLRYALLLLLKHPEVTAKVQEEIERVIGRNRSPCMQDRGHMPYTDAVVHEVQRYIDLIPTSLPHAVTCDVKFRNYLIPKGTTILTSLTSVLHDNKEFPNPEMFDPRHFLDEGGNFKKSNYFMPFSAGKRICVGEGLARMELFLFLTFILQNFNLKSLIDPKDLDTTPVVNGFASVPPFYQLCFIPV
Cytochrome P450 1A2 (Homo sapiens), sequence (P05177 whole entry, looked up): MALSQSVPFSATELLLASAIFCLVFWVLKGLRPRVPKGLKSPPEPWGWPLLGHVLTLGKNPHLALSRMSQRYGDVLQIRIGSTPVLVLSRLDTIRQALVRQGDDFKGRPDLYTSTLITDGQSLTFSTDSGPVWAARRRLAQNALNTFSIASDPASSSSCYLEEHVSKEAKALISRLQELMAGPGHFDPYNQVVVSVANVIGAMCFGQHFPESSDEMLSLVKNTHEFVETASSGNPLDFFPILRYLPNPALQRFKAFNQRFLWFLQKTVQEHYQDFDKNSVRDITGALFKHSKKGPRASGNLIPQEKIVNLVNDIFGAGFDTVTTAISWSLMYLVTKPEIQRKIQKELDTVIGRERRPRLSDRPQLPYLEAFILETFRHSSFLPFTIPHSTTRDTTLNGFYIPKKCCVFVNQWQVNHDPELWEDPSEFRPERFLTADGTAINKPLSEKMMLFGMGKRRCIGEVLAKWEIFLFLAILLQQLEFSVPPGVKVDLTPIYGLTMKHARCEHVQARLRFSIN
Cytochrome P450 2D6 (Homo sapiens), sequence (P10635 whole entry, looked up): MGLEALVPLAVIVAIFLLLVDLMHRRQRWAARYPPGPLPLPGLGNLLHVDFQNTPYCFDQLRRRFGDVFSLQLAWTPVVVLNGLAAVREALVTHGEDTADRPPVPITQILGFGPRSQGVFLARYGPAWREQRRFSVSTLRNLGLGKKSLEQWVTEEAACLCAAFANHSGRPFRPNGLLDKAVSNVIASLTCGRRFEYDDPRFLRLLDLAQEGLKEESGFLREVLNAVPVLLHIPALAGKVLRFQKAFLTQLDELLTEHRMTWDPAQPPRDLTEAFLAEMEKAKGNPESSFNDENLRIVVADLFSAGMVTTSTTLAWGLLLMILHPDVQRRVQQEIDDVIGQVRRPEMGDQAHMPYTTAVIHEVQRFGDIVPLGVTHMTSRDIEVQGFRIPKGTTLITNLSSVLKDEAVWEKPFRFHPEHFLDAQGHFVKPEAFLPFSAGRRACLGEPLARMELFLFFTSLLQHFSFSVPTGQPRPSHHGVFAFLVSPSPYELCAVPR
Nuclear receptor subfamily 1 group I member 2 (Homo sapiens), sequence (O75469 whole entry, looked up): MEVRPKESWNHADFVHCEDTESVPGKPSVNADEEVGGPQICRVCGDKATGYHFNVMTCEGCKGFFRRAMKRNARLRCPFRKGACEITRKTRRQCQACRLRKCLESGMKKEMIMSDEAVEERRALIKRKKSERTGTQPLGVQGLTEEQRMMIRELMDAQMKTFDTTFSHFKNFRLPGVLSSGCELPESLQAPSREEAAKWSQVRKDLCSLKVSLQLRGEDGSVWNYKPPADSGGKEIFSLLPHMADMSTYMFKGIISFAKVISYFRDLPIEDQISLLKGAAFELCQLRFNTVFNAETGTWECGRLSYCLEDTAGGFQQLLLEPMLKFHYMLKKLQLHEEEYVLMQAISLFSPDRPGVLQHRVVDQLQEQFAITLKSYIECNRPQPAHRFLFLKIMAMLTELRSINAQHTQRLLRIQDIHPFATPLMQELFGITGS

With `CCC[CH2][Sn]([CH2]CCC)([O]C(C)=O)[O]C(C)=O`, the Potency is 27.6 µM (active) in [1], 49 µM (active) in experiment [4] and 7.77 µM (active) in experiment [5]. For the same molecule, the Potency result in experiment [2], in experiment [3], in [6], in experiment [7], in experiment [8] and in experiment [9] was “inactive” in each case. Also, the Potency result in experiment [10], in experiment [11], in [12] and in experiment [13] was “inactive” in each case.

In the case of `[C-]1=CC=CC1.[Cl][Zr+2][Cl].c1cc[cH-]c1`, the Potency result in experiment [1], in experiment [14] and in experiment [13] was “inactive” each time.

For the molecule `CSC(=O)c1c(C(F)F)nc(C(F)(F)F)c(C(=O)SC)c1CC(C)C`, the Potency result in experiment [1], in [2], in [3], in [6], in experiment [7] and in experiment [8] was “inactive” each time. The Potency result in experiment [9] and in [15] was “inactive” throughout. The Potency in [5] was 4.83 µM (active); in experiment [10] it was 3.15 µM (active); in experiment [11], 9.97 µM (active); in [12] it was 3.15 µM (active); in experiment [16] it was 6.29 µM (active).

Take `CCC(C)c1cccc(C(C)CC)c1O` (stereo not drawn): the Potency entry in experiment [1], in experiment [3], in [4], in experiment [5], in [6] and in experiment [7] was “inactive” each time. The Potency result in experiment [8], in experiment [9], in [15] and in experiment [10] was “inactive” throughout. Further, the Potency in experiment [11] is 15.9 µM (active); in experiment [12], 22.4 µM (active); in experiment [16] it was 28.3 µM (active).

For `COP(=O)(OC)O/C(=C\Cl)c1cc(Cl)c(Cl)cc1Cl`, the Potency entry in experiment [1], in experiment [2], in experiment [3], in experiment [4], in experiment [9] and in experiment [16] was “inactive” throughout. In addition, the Potency in experiment [5] was 54.5 µM (active); in experiment [15], 79.6 µM (active); in experiment [10], 5.03 µM (active); in experiment [11], 44.8 µM (active); in experiment [12], 1.42 µM (active).

In the case of `Nc1cc(Cl)ccc1Cl`, the Potency result in experiment [2], in experiment [14], in [3], in experiment [4], in [5] and in experiment [6] was “inactive” each time. Moreover, the Potency result in [7], in [8], in experiment [9], in [15], in experiment [10] and in experiment [11] was “inactive” throughout. Further, in [13], the Potency entry was “inactive”. Moreover, the Potency in [12] was 31.5 µM (active).

For the molecule `CC1(C)C(C=C(Cl)Cl)C1C(=O)OC(C#N)c1ccc(F)c(Oc2ccccc2)c1` (stereo not drawn), the Potency entry in experiment [1], in [2], in [3], in experiment [5], in experiment [7] and in experiment [8] was “inactive” throughout. The Potency result in experiment [9], in experiment [12], in experiment [13] and in [16] was “inactive” in each case. For the same molecule, the Potency is 28.3 µM (active) in experiment [15], 10 µM (active) in experiment [10] and 3.17 µM (active) in experiment [11].

As for `N#CC(C#N)=NNc1cccc(Cl)c1`, the Potency result in experiment [2], in experiment [3], in experiment [5], in [6], in experiment [7] and in [8] was “inactive” each time. Also, the Potency entry in experiment [9] was “inactive”. The Potency in experiment [14] was 3.86 µM (active); in experiment [4], 24.3 µM (active); in experiment [15], 63.3 µM (active); in [10] it was 79.6 µM (active); in experiment [11] it was 8.94 µM (active); in experiment [12], 8.94 µM (active).
